The record followed here is publication PMC7819943, “Rice protein-binding microarrays: a tool to detect cis-acting elements near promoter regions in rice”.

In all, about 39,000 sequences were measured (“fluorescence intensity (a.u.)”: median about 4,300, highest 2% from about 39,000 on). Shown is part of a subset that was picked to be rich in the highest values.

The assay addresses T1, OsSMF1 (Oryza sativa, UniProt Q6ZLB0 1-436).
T1 sequence: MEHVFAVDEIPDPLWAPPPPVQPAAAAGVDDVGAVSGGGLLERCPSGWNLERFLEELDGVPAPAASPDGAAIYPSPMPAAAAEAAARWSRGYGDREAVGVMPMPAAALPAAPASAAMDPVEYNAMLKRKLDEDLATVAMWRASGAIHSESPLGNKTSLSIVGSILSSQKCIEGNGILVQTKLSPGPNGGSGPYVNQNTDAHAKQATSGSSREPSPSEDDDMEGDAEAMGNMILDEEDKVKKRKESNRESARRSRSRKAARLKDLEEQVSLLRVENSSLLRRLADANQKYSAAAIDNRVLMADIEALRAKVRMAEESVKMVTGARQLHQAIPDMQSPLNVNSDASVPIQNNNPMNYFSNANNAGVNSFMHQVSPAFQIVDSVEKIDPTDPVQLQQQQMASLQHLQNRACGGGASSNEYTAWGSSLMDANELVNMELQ
The assay is described as follows: protein-binding microarray (RPBM); PBS, 2% BSA, 51.3 ng/ul salmon testes DNA, 50 uM zinc acetate, 200 nM TF, 25 C, 1 h; high values mean tight binding. To be noted: protein: recombinant; tags: N-terminal polyhistidine and DsRed monomer fusion (pET32a); chain copies: 2; label: CyDye5-dUTP incorporated in the synthesized complementary strand; 3' TTTTT single-stranded linker to array surface; dsDNA, one strand shown. In a few lines:
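Transcription factors were made in E. coli BL21-CodonPlus as N-terminal fusions to a polyhistidine tag and DsRed, then purified on Ni–NTA. After primer extension with Cy5-dUTP and blocking with 2% BSA, a custom Agilent array was exposed for 1 h at 25 °C to 200 nM protein in PBS, 2% BSA, salmon testes DNA and 50 µM zinc acetate. Washed arrays were scanned on an Axon 4000B, and the binding signal is per-feature fluorescence intensity in arbitrary units.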
For the sequence “CCATTCATGCCCGTGATATCCTGGCTCCACGAGCTCTGCTCGGAGTCACCTAGTGCAG”, the binding signal was 59000 fluorescence intensity (a.u.). To “AGAAAACCTACACCCCGGGCTTCCGTTGCAACGTGACAACCGGAGTCACCTAGTGCAG” belongs 13300 fluorescence intensity (a.u.); to “CGCGCCATCGGCACGCTGGGCCAACACGGCACGGTGGACCCGGAGTCACCTAGTGCAG”, 3820 fluorescence intensity (a.u.); to “CTAGAAGTTACCAAGGTACCAGAGCAGACACCTAAGCAGCCGGAGTCACCTAGTGCAG”, 3370 fluorescence intensity (a.u.).

For “TCCCGTCTCGGCTCCTTGCGCCATCGTCGACAGGGGAGGGCGGAGTCACCTAGTGCAG”, the binding signal was 3540 fluorescence intensity (a.u.). Turning to “GAGAGAGAGAGGGGACCAACTGAAAAGAGAGAGAAGCTAGCGGAGTCACCTAGTGCAG”, the binding signal is 31200 fluorescence intensity (a.u.). For “GGGCCAAATTTTATCGAGAAGATTAGACACGAGTATGGGCCGGAGTCACCTAGTGCAG” the value was 47600 fluorescence intensity (a.u.).

Regarding “CACAGGCAGGCCTGCAACATGCGTCACGCAGACTTTGATGCGGAGTCACCTAGTGCAG”, the binding signal was 4140 fluorescence intensity (a.u.). For “GTTTTATGGTTGGAGGTCATGAATCATACTCGTGTCATAGCGGAGTCACCTAGTGCAG” the value was 7410 fluorescence intensity (a.u.). For “ACCAACAAGGTCGTCGCCGACGACGCCGACGCCGACGCCGCGGAGTCACCTAGTGCAG” the value was 27600 fluorescence intensity (a.u.).

For the sequence “GTGTGGGGATAAACAGAGGTAGAGACATGTGTCAGATGACCGGAGTCACCTAGTGCAG”, the binding signal was 3150 fluorescence intensity (a.u.). For “CCGGCGTGGCGACGTCAGTACTCTCTTCTGCTTCATTTCTCGGAGTCACCTAGTGCAG” the value was 7490 fluorescence intensity (a.u.).

Regarding “TAGTTTCACTTATTATTTATTTCAGTAAAAGAAAGTTTCCCGGAGTCACCTAGTGCAG”, the binding signal was 3690 fluorescence intensity (a.u.). To “CCCGAAGCGGATTCGCGCACGGAAACCCACAGTCGATTCTCGGAGTCACCTAGTGCAG” belongs 3590 fluorescence intensity (a.u.). For “CGGCATTGACCTGGTCTTTGTTCCACGTGGCGCTTAGGTGCGGAGTCACCTAGTGCAG” the value was 8840 fluorescence intensity (a.u.). With “GCACCTTGAATGAATTATCTAGCAAAGCCAGCGTAGACGTCGGAGTCACCTAGTGCAG”, the binding signal is 30200 fluorescence intensity (a.u.).

In the case of “CCGACAAAAGATGGTTTCTCCATCAGTGAAGACACAATGTCGGAGTCACCTAGTGCAG”, the binding signal is 19500 fluorescence intensity (a.u.). For “GGATGATGTGACTTAATAACAGAAGAGAGAAATAATATTACGGAGTCACCTAGTGCAG” the value was 40600 fluorescence intensity (a.u.); for “GTAAAGCCTCGATATATCGATCGATTCCAGCTGTGGCACCCGGAGTCACCTAGTGCAG”, 3620 fluorescence intensity (a.u.); for “AGTTGACGTGGCATACTGACACGTGGGCCCCATGTGGGTTCGGAGTCACCTAGTGCAG”, 24900 fluorescence intensity (a.u.). Take “AAACGTAATCTAATAACAAAACAAATTACAGAACTGTAAACGGAGTCACCTAGTGCAG”: the binding signal was 11100 fluorescence intensity (a.u.). For “ATCCACCGCTGAGTCCCAGACGAGCGAGGGCCAGATCATCCGGAGTCACCTAGTGCAG” the value was 3410 fluorescence intensity (a.u.); for “TGTAGGTATAAGAGTGAGTTGGTGAATTATAGGGTAGACTCGGAGTCACCTAGTGCAG”, 7410 fluorescence intensity (a.u.); for “TAGAAAGTGCCCAATTAGTATAGGTATAGATAGATAGACTCGGAGTCACCTAGTGCAG”, 51000 fluorescence intensity (a.u.). For “GCATTATATTAGTAGGTCGTGTATTATATTAGTAGGTACTCGGAGTCACCTAGTGCAG” the value was 4260 fluorescence intensity (a.u.); for “ATTACATACTAATTACATATGTAAGTGAGGTGTAACTACTCGGAGTCACCTAGTGCAG”, 4160 fluorescence intensity (a.u.); for “CGTAAGCGCCACGTTAATGCCACGTGGGGCGAAGACCTAGCGGAGTCACCTAGTGCAG”, 15100 fluorescence intensity (a.u.).

“GTTAAATTGCCACGTAAGCACCACGTCATACCACGTCAGACGGAGTCACCTAGTGCAG”: the binding signal was 51500 fluorescence intensity (a.u.). For “GGGGAGAGGGAGGAGGAGGAGGAGAGTGGCTACTAGTACTCGGAGTCACCTAGTGCAG” the value was 3380 fluorescence intensity (a.u.); for “AAAGGAAAGGCGCGTCACGGCGTCAGACGAGACGACGACGCGGAGTCACCTAGTGCAG”, 3340 fluorescence intensity (a.u.); for “TGGGTCCCTCCATGCTGAGTCAGCTTGTCAATCGGGTCAACGGAGTCACCTAGTGCAG”, 21900 fluorescence intensity (a.u.).

For the sequence “AAAATGTCATGTAACTACGCCATTGGACCATAAATATTTTCGGAGTCACCTAGTGCAG”, the binding signal is 13600 fluorescence intensity (a.u.). To “TTTGCCATTAGCGTACTCACCTAATCTAATCATCGGATTACGGAGTCACCTAGTGCAG” belongs 48900 fluorescence intensity (a.u.); to “GAAAGGAAGAGGTGGAGGAAGTGAGACCCACTGACTTGTGCGGAGTCACCTAGTGCAG”, 24500 fluorescence intensity (a.u.); to “TTTCGCAATTATATTGATGCAGAAATCAGCAGCTCACAATCGGAGTCACCTAGTGCAG”, 20700 fluorescence intensity (a.u.). To “CTCCGATACGTATCCCGTACGTATCGCTATTTACTTCGATCGGAGTCACCTAGTGCAG” belongs 4930 fluorescence intensity (a.u.); to “AGTAAAAGGAGCCACGTAGGCGCCACGTCATCCAAAACCACGGAGTCACCTAGTGCAG”, 47600 fluorescence intensity (a.u.); to “TAGTTATAAAGCACTGTAATTTTAGTTATAAATACAACATCGGAGTCACCTAGTGCAG”, 3260 fluorescence intensity (a.u.). “TCACGCTCTCAACGCTGCTGTGTCACGTCACGTCACGCGCCGGAGTCACCTAGTGCAG”: the binding signal is 16400 fluorescence intensity (a.u.). Regarding “CGCGGATCGGCCGCGAGGCGCACGTGGACATCACCACCAACGGAGTCACCTAGTGCAG”, the binding signal is 4220 fluorescence intensity (a.u.). To “CAATCCAACCGTCGTCGCGCCGCACACCGGCCACCCACCCCGGAGTCACCTAGTGCAG” belongs 20700 fluorescence intensity (a.u.); to “AAATCCGCCCTCGCCTCGCCCCGATCGATCCCCTCGATTCCGGAGTCACCTAGTGCAG”, 3810 fluorescence intensity (a.u.). To “TCCAAAAGTTCTTGATGTGGCATGGTGGACATGAATTTGTCGGAGTCACCTAGTGCAG” belongs 5240 fluorescence intensity (a.u.); to “AACTCCTCGCCACCACGCCGCTTTATTCTCTAAGAACCCCCGGAGTCACCTAGTGCAG”, 40700 fluorescence intensity (a.u.).
